Test results reported in PubChem BioAssay (Tox21).
Values without a mark were called inactive. Results filed as inconclusive are left out. Entries that show only a call come without a potency. The source made the active and inactive calls. Unless noted, calls come from the whole dose curve.

Key:
[1] = Nuclear factor erythroid 2-related factor 2/antioxidant responsive element (Nrf2/ARE) small molecule agonists: qHTS cell viability counter screen in human keratinocytes (AID 1919968; active = well fitted curve in the direction sought with a large enough effect in the repeat runs; an effect the other way counts as inactive or inconclusive; note: nearly all actives have a fitted effect of over 55% in size; note: potency is the fitted concentration of half-maximal effect)
Summary of the method: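 HaCaT ARE reporter line, 1,500 cells/well; 5 h settle, 37 C/5% CO2; cpd in DMSO pinned; 23 h exposure; CellTiter-Fluor, 1 h; fluorescence.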

[2] = Nuclear factor erythroid 2-related factor 2/antioxidant responsive element (Nrf2/ARE) small molecule agonists: luciferase reporter gene qHTS assay in human keratinocytes (AID 1919969); note: nearly all actives have a fitted effect of over 35% in size; note: potency is the fitted concentration of half-maximal effect
[3] = molecular target: Gonadotropin-releasing hormone receptor (Homo sapiens) (UniProt P30968); experiment: Human gonadotropin-releasing hormone receptor (GnRHR) small molecule agonists, calcium flux assay in GnRHR-HEK293 cells (AID 1920063); note: nearly all actives have a fitted effect of over 35% in size
Sequence of Gonadotropin-releasing hormone receptor (Homo sapiens) (P30968 whole entry, looked up): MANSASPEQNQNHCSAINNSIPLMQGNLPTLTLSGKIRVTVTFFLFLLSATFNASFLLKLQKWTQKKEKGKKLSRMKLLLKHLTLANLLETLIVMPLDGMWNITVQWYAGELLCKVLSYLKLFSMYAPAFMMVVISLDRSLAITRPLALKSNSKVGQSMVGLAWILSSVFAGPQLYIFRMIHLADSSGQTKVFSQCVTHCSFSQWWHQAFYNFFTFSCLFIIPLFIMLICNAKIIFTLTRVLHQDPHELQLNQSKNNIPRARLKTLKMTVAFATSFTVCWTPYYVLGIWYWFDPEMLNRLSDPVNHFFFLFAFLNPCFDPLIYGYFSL
Summary of the method: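 GnRHR-HEK293, 1500 cells/well, 18 h 37 C/5% CO2; Ca dye 1 h 37 C; cpd pinned (DMSO), agonist mode; kinetic FL 480/540, 3 min, 1 s reads; 15 conc, n=3.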

[4] = molecular target: KiSS-1 receptor (Homo sapiens) (UniProt Q969F8); experiment: Human kisspeptin (KISS1R) small molecule agonists, calcium flux assay in KISS1R-HEK293 cells (AID 1920064; active = well fitted curve in the direction sought with a large enough effect in the repeat runs; an effect the other way counts as inactive or inconclusive)
Sequence of KiSS-1 receptor (Homo sapiens) (Q969F8 whole entry, looked up): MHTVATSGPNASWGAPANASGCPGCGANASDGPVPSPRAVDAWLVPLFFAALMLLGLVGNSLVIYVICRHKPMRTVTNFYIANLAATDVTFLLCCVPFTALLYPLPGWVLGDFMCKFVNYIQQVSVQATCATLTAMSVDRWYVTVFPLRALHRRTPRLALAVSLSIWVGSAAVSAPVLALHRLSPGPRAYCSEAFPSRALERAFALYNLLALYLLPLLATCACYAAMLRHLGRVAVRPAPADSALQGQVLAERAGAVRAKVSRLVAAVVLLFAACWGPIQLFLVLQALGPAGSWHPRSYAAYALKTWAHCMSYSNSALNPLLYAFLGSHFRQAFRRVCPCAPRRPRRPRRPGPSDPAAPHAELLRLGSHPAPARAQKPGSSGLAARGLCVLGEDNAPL
Summary of the method: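 Stable human KISS1R HEK293 line; 18 h plating, 37 C/5% CO2; calcium dye 1 h 37 C; compound pin transfer; kinetic fluorescence Ex/Em 480/540, 3 min.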

[5] = G protein-coupled receptor (GPCR) small molecule agonists, calcium flux assay: HEK293 wild type cell line counter screen (AID 1920065)
Summary of the method: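 Kinetic fluorescence at Ex/Em 480/540, recorded every second over 3 min, served as the read-out after compound addition. Each compound was tested at 15 concentrations in triplicate on cells pre-loaded with calcium dye for 1 h.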

[6] = p53 small molecule agonists, cell-based qHTS assay with human liver microsomes (AID 1963577)
Summary of the method: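 p53RE-bla cells, 4,000/well, compound added after 5 h, with human liver microsomes 0.5 mg/mL and NADPH 0.5 mg/mL final; 16 h at 37 C, then LiveBLAzer 2 h RT, fluorescence.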

[7] = p53 small molecule agonists, cell-based qHTS assay with rat liver microsomes (AID 1963578)
Summary of the method: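 p53RE-bla cells, 4,000/well, pre-incubated 5 h, then given compounds plus rat liver microsomes (0.5 mg/mL final) and NADPH (0.5 mg/mL final). Incubation 16 h at 37 C; beta-lactamase reporter read by LiveBLAzer fluorescence after 2 h at room temperature.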

[8] = p53 small molecule agonists, cell-based qHTS assay with human liver microsomes: qHTS cell viability counter screen (AID 1963579); note: nearly all actives have a fitted effect of over 45% in size; note: potency is the fitted concentration of half-maximal effect
Summary of the method: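 p53RE-bla cells, 4,000/well, dosed 5 hours after plating, with human liver microsomes (0.5 mg/mL final) plus NADPH (0.5 mg/mL final), 16 hours at 37 C. Viability read as CellTiter-Glo luminescence after 30 min at room temperature.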

[9] = p53 small molecule agonists, cell-based qHTS assay with rat liver microsomes: qHTS cell viability counter screen (AID 1963580); note: nearly all actives have a fitted effect of over 45% in size; note: potency is the fitted concentration of half-maximal effect
Summary of the method: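 p53RE-bla HCT-116 cells (4,000/well) rested 5 h at 37 C, then given Tox21 compounds in DMSO with rat liver microsomes (0.5 mg/mL final) plus NADPH (0.5 mg/mL final) for 16 h at 37 C. Viability read by CellTiter-Glo luminescence after 30 min at room temperature.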

[10] = p53 small molecule agonists, cell-based qHTS assay: qHTS cell viability counter screen (AID 1963581); note: nearly all actives have a fitted effect of over 45% in size; note: potency is the fitted concentration of half-maximal effect
Summary of the method: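 HCT-116 p53RE-bla cells, 4,000/well, plated 5 h before compound pin transfer; 16 h at 37 C; bla substrate 2 h RT; then CellTiter-Glo, 30 min RT, luminescence.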

[11] = p53 small molecule agonists, cell-based qHTS assay (AID 1963582; active = well fitted activation curve with a large enough effect in the signal ratio in the repeat runs, not every such curve was filed as active; the % refers to the signal ratio)
Summary of the method: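 Reporter line: p53RE-bla. Pre-incubation 5 h, 37 C, 5% CO2; compound (DMSO, pin tool) 16 h, 37 C; B/G FRET substrate 2 h RT; fluorescence intensity read.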

[12] = cAMP Responsive Elements (CRE) small molecule agonists, cell-based qHTS assay (AID 1963590)
Summary of the method: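 HEK 293T CRE-bla, 2,000 cells/well, 18 h preincubation 37 C/5% CO2; cpds (DMSO) pinned, 3 h; LiveBLAzer B/G FRET substrate, 2 h RT.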

[13] = cAMP Responsive Elements (CRE) small molecule antagonists, cell-based qHTS assay (AID 1963591; active = well fitted inhibition curve with a large enough effect in the signal ratio in the repeat runs, not every such curve was filed as active; the % refers to the signal ratio)
Summary of the method: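 Beta-lactamase reporter read by FRET substrate (LiveBLAzer B/G) after 2 h at room temperature. CRE-bla HEK293T cells had received compound plus 0.25 uM (final) NKH477 for 3 h at 37 °C.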

[14] = molecular target: Beta-2 adrenergic receptor (Homo sapiens) (UniProt P07550); experiment: Adrenergic beta2 receptor (ADRB2) small molecule antagonists, cell-based qHTS assay (AID 1963592); note: series mostly up to about 92 µM; nearly all actives have a fitted effect of over 50% in size
Sequence of Beta-2 adrenergic receptor (Homo sapiens) (P07550 whole entry, looked up): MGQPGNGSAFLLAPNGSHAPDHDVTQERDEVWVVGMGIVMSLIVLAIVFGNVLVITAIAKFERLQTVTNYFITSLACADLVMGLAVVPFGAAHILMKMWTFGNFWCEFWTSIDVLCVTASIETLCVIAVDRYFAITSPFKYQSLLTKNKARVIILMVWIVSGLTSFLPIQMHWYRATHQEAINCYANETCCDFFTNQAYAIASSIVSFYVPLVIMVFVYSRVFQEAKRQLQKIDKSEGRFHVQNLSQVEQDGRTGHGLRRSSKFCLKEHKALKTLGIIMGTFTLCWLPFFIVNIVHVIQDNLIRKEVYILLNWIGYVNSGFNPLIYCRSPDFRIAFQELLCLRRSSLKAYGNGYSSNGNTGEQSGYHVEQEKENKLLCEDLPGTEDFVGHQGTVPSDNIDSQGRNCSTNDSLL
Summary of the method: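 Cells (CHO, stable ADRB2 overexpression) incubated 18-20hr at 37C; compounds added from DMSO; agonist mix (1nM isoproterenol, 100uM IBMX, 25uM Ro-20-1724) added; 0.5hr RT; d2-cAMP and anti-cAMP-cryptate added; 1hr RT; 665/615 nm read.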

[15] = molecular target: D(2) dopamine receptor (Homo sapiens) (UniProt P14416); experiment: Dopamine D2 receptor (DRD2) small molecule agonists, cell-based qHTS assay (AID 1963594); note: nearly all actives have a fitted effect of over 35% in size
Sequence of D(2) dopamine receptor (Homo sapiens) (P14416 whole entry, looked up): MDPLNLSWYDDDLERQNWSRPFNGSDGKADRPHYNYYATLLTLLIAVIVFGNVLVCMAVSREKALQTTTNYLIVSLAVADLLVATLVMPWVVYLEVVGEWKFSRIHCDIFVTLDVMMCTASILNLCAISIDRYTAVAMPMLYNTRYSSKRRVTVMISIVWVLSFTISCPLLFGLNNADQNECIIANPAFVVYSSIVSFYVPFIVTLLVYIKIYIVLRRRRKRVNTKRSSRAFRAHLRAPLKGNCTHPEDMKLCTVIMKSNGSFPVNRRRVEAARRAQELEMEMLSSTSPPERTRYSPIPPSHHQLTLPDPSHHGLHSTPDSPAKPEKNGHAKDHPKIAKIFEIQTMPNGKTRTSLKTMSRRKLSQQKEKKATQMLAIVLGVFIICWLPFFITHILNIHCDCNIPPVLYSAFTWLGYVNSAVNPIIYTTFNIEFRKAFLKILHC
Summary of the method: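 HEK293 cells stably expressing DRD2 were cultured 24 h at 37 C, then given Ro20-1724 (0.1 mM final) and compounds for 10 min at room temperature. NKH477 (200nM) was then added for 30 min. cAMP was read by HTRF.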

[16] = molecular target: D(2) dopamine receptor (Homo sapiens) (UniProt P14416); experiment: Dopamine D2 receptor (DRD2) small molecule antagonists, cell-based qHTS assay (AID 1963595; active = well fitted inhibition curve with a large enough effect in the signal ratio in the repeat runs, with a control signal flat; the % refers to the signal ratio)
Summary of the method: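 Cells were plated and grown for 24 h at 37 °C. Ro20-1724 (0.1 mM final) went in first, then compound for 10 min. NKH477 (200 nM) with quinpirole (12 nM) followed for 30 min at RT, then HTRF detection reagents for 1 h.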

[17] = molecular target: 5-hydroxytryptamine receptor 2A (Homo sapiens) (UniProt P28223); experiment: 5-hydroxytryptamine receptor 2A (HTR2A) small molecule antagonists, cell-based qHTS assay (AID 1963586); note: nearly all actives have a fitted effect of over 45% in size
Sequence of 5-hydroxytryptamine receptor 2A (Homo sapiens) (P28223 whole entry, looked up): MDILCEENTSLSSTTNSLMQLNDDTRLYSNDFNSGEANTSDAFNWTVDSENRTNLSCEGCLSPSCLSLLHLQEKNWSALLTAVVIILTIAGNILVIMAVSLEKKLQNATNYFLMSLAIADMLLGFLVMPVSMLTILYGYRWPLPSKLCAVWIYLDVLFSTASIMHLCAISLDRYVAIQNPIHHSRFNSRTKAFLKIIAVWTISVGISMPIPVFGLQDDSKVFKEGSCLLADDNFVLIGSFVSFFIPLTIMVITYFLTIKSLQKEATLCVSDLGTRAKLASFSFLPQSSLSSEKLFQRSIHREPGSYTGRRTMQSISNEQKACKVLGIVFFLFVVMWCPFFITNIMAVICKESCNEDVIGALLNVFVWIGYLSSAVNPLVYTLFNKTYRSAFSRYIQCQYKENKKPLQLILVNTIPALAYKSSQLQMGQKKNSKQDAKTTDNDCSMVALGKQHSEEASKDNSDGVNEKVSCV
Summary of the method: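 Antagonist-mode intracellular calcium assay: DOI (4 nM) added after 5 min compound pre-incubation at room temperature to dye-loaded HTR2A-CHO cells. Fluorescence followed for 3 min, sampled every second.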

[18] = molecular target: 5-hydroxytryptamine receptor 2A (Homo sapiens) (UniProt P28223); experiment: 5-hydroxytryptamine receptor 2A (HTR2A) small molecule agonists, cell-based qHTS assay (AID 1963587); note: nearly all actives have a fitted effect of over 30% in size
Summary of the method: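 HTR2A-CHO cells, plated 18 h at 37 C/5% CO2, dye-loaded 1 h at 37 C; compounds in DMSO added by pin tool (agonist mode). Intracellular calcium flux read as kinetic fluorescence on FDSS over 2 min at 1 s intervals.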

[19] = molecular target: Muscarinic acetylcholine receptor M1 (Homo sapiens) (UniProt P11229); experiment: Cholinergic receptor muscarinic 1 (CHRM1) small molecule antagonists, cell-based qHTS assay (AID 1963588); note: nearly all actives have a fitted effect of over 40% in size
Sequence of Muscarinic acetylcholine receptor M1 (Homo sapiens) (P11229 whole entry, looked up): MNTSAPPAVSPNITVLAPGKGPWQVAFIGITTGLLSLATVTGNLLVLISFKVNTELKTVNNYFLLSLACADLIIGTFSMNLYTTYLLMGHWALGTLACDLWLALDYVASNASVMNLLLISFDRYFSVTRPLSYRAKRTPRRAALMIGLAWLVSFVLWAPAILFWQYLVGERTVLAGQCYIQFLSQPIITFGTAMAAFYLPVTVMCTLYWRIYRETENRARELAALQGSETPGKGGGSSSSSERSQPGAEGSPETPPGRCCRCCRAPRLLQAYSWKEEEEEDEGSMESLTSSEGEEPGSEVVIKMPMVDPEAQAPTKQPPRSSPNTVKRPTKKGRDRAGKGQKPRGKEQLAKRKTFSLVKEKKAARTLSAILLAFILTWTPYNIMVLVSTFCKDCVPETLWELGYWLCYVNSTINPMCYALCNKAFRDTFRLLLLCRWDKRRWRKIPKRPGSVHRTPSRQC
Summary of the method: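 CHRM1-CHO calcium-flux assay, antagonist mode. Cells were seeded 18 h, dye-loaded 1 h at 37 C and given compound for 5 min at RT, then acetylcholine was added at 50nM. FDSS fluorescence was read 3 min; 15 concentrations, three runs.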

[20] = molecular target: Muscarinic acetylcholine receptor M1 (Homo sapiens) (UniProt P11229); experiment: Cholinergic receptor muscarinic 1 (CHRM1) small molecule agonists, cell-based qHTS assay (AID 1963589); note: nearly all actives have a fitted effect of over 35% in size
Summary of the method: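 Human M1 in stable CHO line; 18 h plating, 1 h dye load 37 C; cpd added (agonist mode); Ca2+ fluorescence kinetic read, 1 s intervals; 15 conc, 3 runs.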

SMILES | Potency [1] | Potency [2] | Potency [3] | Potency [4] | Potency [5] | Potency [6] | Potency [7] | Potency [8] | Potency [9] | Potency [10] | Potency [11] | Potency [12] | Potency [13] | Potency [14] | Potency [15] | Potency [16] | Potency [17] | Potency [18] | Potency [19] | Potency [20]
Brc1ccccc1 | inactive | inactive | inactive | inactive | inactive | inactive | inactive | inactive | inactive | inactive | inactive | inactive | inactive | inactive | inactive | inactive |  |  |  | 
ClCC(Cl)Cl | inactive | inactive | inactive | inactive | inactive | inactive | inactive | inactive | inactive | inactive | inactive | inactive | inactive | inactive | inactive | inactive |  |  |  | 
CCC(C(N)=O)N1CCCC1=O (stereo not drawn) | inactive | inactive | inactive | inactive | inactive | inactive | inactive | inactive | inactive | inactive |  | inactive | inactive | inactive | inactive | inactive | inactive | inactive | inactive | inactive
O=S1(=O)OC(c2cc(Br)c(O)c(Br)c2)(c2cc(Br)c(O)c(Br)c2)c2ccccc21 | 14.1 µM (active) | inactive | inactive | inactive | inactive | inactive | inactive | 21 µM (active) | 18.7 µM (active) | 18.7 µM (active) |  | inactive | inactive |  |  |  | inactive | inactive | inactive | inactive
CC#Cc1cc(C)nc(Nc2ccccc2)n1 | inactive | 48.5 µM (active) | inactive | inactive | inactive | inactive | inactive | inactive | inactive | inactive | inactive | inactive | inactive |  |  | inactive |  | inactive | inactive | inactive
ClCc1ccc(Cl)cc1Cl | inactive | inactive | inactive | inactive | inactive | inactive | inactive | inactive | inactive | inactive |  | inactive | inactive | inactive | inactive | inactive | inactive | inactive | inactive | inactive
